Rows were chosen to be rich in hits. Some 0.86% of all compounds tested hit in one or more screens of this group.
AmpC no deterg – AmpC beta-lactamase inhibition without detergent; P00811; AmpC nitrocefin hydrolysis, absorbance 480 nm, 0.0001% Triton; Potency, µM (titrated, usually from 57.1 µM), actives largely listed as inhibitors; actives 0.52% (n = 330,000); note: nearly all actives have a fitted effect of over 20% in size
Target sequence (P00811 whole entry, looked up): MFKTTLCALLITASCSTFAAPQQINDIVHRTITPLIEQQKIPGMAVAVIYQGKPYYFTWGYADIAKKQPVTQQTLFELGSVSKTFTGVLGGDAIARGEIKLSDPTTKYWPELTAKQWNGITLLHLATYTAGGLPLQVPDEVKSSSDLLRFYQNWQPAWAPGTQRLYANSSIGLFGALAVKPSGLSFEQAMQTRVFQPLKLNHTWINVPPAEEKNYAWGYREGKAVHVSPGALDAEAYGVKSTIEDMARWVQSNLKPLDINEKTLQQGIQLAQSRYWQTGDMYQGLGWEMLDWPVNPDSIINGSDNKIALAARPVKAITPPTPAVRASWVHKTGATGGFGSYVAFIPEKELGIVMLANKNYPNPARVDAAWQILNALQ
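20 mM phosphate pH 7.0 + 0.01% (detergent screen) or 0.0001% Triton X-100; 5.3 nM AmpC reagent; cpd preinc 15 min RT; nitrocefin (800 uM stock) to start; A480 q20 s × 4 min; Activity was normalised to no-enzyme and no-compound control wells.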
AMA1-RON2 inh – disrupts binding of P. falciparum AMA1 to RON2 | AlphaScreen AMA1-biotinylated RON2 peptide binding | Potency, µM (top dose mostly 58.2 µM), usual class: inhibitors | actives 0.2% (n = 360,000) | AID 720542; note: nearly all actives have a fitted effect of over 45% in size
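AMA1 (3D7) with his tag at 25 nM final met compounds first, then biotinylated RON2 peptide at 25 nM; detection used donor plus acceptor beads, 10 µg/mL apiece, read by AlphaScreen after 30 min at room temperature.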
AmpC detergent – inhibitors of E. coli AmpC beta-lactamase with detergent; P00811; actives 0.041% (n = 370,000); AmpC hydrolysis of nitrocefin, absorbance 480 nm, 0.01% Triton; Potency, µM (top dose mostly 114 µM), most hits filed as inhibitors; AID 485294; note: nearly all actives have a fitted effect of over 25% in size
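20 mM phosphate pH 7.0 + 0.01% (detergent screen) or 0.0001% Triton X-100; 5.3 nM AmpC reagent; cpd preinc 15 min RT; nitrocefin (800 uM stock) to start; A480 q20 s × 4 min; Activity was normalised to no-enzyme and no-compound control wells.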
NS1 inh – inhibitors of influenza NS1 protein function; Potency, µM (titrated, usually from 46.1 µM); actives 0.4% (n = 270,000); calls by dose curve; note: actives are rising curves; nearly all actives have a fitted effect of over 50% in size
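Growth recovery, yeast-based: influenza A NS1 expressed in S. cerevisiae causes slow growth, and suppressors are detected by OD600. The parent strain without NS1 is used as positive control.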
Of the large screens only hits and unclear results are named; the others gave an inactive call. Unless noted, calls come from the whole dose curve; as a rule, active = well fitted curve in the direction sought with a large enough effect; inconclusive = small, poorly fitted or top-dose-only effect, or another doubt; inactive = no such curve, though single readings can be large; an effect the other way counts as inactive or inconclusive.

Cc1ccc(C(=O)NNC(=O)c2cc3ccccc3cc2O)cc1	AmpC no deterg 28.2µM
COc1ccc(NC(=O)CNS(=O)(=O)c2ccccc2)cc1Cl	AmpC no deterg 0.63µM
CCCOc1ccc(N2C(=O)CC(SCCN)C2=O)cc1 (stereo not given)	AMA1-RON2 inh 3.5µM
Cc1ccc(Sc2ncccc2C(=O)O)c(C)c1	AmpC detergent inconclusive
N#C/C(=C/c1ccc2c(c1)OCO2)C(=O)NCCc1c[nH]c2ccccc12	AmpC no deterg 0.282µM, AMA1-RON2 inh inconclusive
O=C(COC(=O)c1cccc(Cl)c1)Nc1cccc(S(=O)(=O)NC2=NCCC2)c1	none (no result: AmpC detergent, NS1 inh)
CCCC1NC(=O)c2cc3ccccc3cc2-n2c1nc1ccc(F)cc1c2=O (stereo not given)	none (no result: AmpC no deterg, AmpC detergent, NS1 inh)
N#C/C(=C\c1ccc(-c2ccc(Br)cc2)o1)C(=O)NCCc1c[nH]c2ccccc12	AmpC no deterg 8.91µM
Cc1cc(C)n(C(=O)CSc2nc3ccccc3o2)n1	AmpC detergent 28µM
CN1\C(=C/C=C/C=C/C=[N+](C)C)C(C)(C)c2ccccc21	AMA1-RON2 inh 22µM (no result: NS1 inh)
CCSc1nnc(NC(=O)Cc2cc(OC)c(OC)c(OC)c2)s1	none (no result: NS1 inh)
COC(=O)C1(C)Nc2ccccc2C(=O)N1c1ccccc1C (stereo not given)	AmpC no deterg 1µM, AmpC detergent inconclusive
C/C(=N/Nc1nc(-c2ccccc2)cc(-c2ccccc2)n1)c1ccc(N)cc1	NS1 inh 7.94µM (no result: AMA1-RON2 inh)
O=c1[nH]c(C2CCCN(S(=O)(=O)c3ccccc3)C2)nc2c1nnn2Cc1ccccc1F (stereo not given)	none
COc1ccc(N=C(N(C)C)P(=O)(N(C)C)N(C)C)cc1	AmpC no deterg 28µM, AmpC detergent inconclusive
Oc1c(N=Nc2ccc(F)cc2)ccc2ccccc12	AMA1-RON2 inh 1.78µM
O=S1(=O)C[C@H](N2CC[C@@H](O)C2)[C@@H](COCc2ccccc2)N1	none (no result: AmpC no deterg, AmpC detergent, NS1 inh)
Cc1ccc(C2CC(=O)C=C(O)C2)cc1 (stereo not given)	AmpC no deterg 14.1µM, NS1 inh inconclusive
Cc1ccc2nc(-c3ccccn3)cc(C(=O)NC3CCN(C)CC3)c2c1	none (no result: AMA1-RON2 inh)
CCOC(=O)CCCCC(=O)c1[nH]c(=O)[nH]c1CSCCO	AMA1-RON2 inh 7.5µM
COc1ccccc1CNC(=O)c1ccc(N2CCCC2)c(NC(=O)NCc2ccc(F)cc2)c1	none (no result: AmpC no deterg, AMA1-RON2 inh, NS1 inh)
CCN(CC)CCOC(=O)c1ccc(NC(=O)Cn2ncc3c2-c2cc(C)ccc2OC3)cc1	none (no result: AmpC no deterg, AMA1-RON2 inh, NS1 inh)
CCC(=O)Nc1ccc(NC(=O)c2cc3ccccc3o2)c(OC)c1	AmpC detergent inconclusive
Cc1ccc(OCCn2c(NC(=O)c3ccco3)nc3ccccc32)cc1	AmpC no deterg 20µM
COc1ccccc1C(=O)NNC(=O)c1ccc(C)cc1	none
O=C(Cc1cc(=O)[nH][nH]1)N/N=C/c1cccc(Cl)c1Cl	NS1 inh 10µM
Cc1ccc2nc(/C(C#N)=C/c3ccc(O)c(O)c3)[nH]c2c1	AmpC no deterg 20µM, NS1 inh inconclusive
Cc1cc(S(=O)(=O)ON2C(=O)c3ccccc3C2=O)ccc1F	AmpC detergent 45µM
Cc1[nH]n(-c2ccccc2)c(=O)c1N=Nc1cccc(C(=O)O)c1	none
COc1ccc(N=C2NC(=O)/C(=C/c3ccco3)S2)cc1	AmpC no deterg 11µM
Cc1ccc(S(=O)(=O)N2CCC(=O)N(C(COCc3cccc(Cl)c3)Cc3ccccc3)CC2)cc1 (stereo not given)	AmpC detergent inconclusive
COc1c(C)cc(S(=O)(=O)NCCc2c(C)[nH]c3ccccc23)c(C)c1C	none (no result: AmpC no deterg, AMA1-RON2 inh, NS1 inh)
CCC(C)c1c(O)nc(SCC(=O)Nc2ccccc2)[nH]c1=O (stereo not given)	none
COc1ccccc1NS(=O)(=O)c1cc(NC(=O)c2ccc(=O)[nH]c2)ccc1N1CCOCC1	AmpC no deterg 14µM
Cc1ccc(C(=O)CSc2nc(N)cc(=O)[nH]2)cc1C	NS1 inh inconclusive
O=[N+]([O-])c1cc(C=NN2CCCCCC2)ccc1Cl	AMA1-RON2 inh 14µM (no result: AmpC no deterg, AmpC detergent, NS1 inh)
NC(=O)CC1(CC(=O)O)CCCCC1	AmpC detergent 71µM
O=C(NNC(=O)c1cc2ccccc2cc1O)Nc1ccc(F)cc1F	AmpC no deterg 12.6µM
O=C1C(NS(=O)(=O)c2ccc(Br)cc2)=C(N2CCCCC2)C(=O)c2ccccc21	AMA1-RON2 inh 15.8µM
COc1cc(C)nc(NC(=S)N(C)C(=O)c2ccccc2)n1	none
COc1ccc(-n2nnnc2S(=O)(=O)Cc2ccc(C(=O)O)cc2)cc1	none
O=C(CNCCC1=CCCCC1)Nc1ccc(N2CCCCCC2)cc1	AMA1-RON2 inh 35µM
O=C1NC(=O)N(CCc2ccc(F)cc2)C(=O)/C1=C\C=C\c1ccccc1	AmpC no deterg 3.5µM (no result: NS1 inh)
CCN1C(=O)[C@H]2[C@@H](c3ccc(-c4ccc(C(C)=O)cc4)cc3)N3CCCC[C@@]3(C(=O)OC)[C@H]2C1=O	AmpC detergent inconclusive (no result: NS1 inh)
CCOC(=O)c1c(-c2ccc(C)o2)csc1NC(=O)CSc1nnc(C)s1	none
CCOc1ccccc1C(=O)Nc1ccc(-n2nncc2C(C)(C)C)cc1	none (no result: NS1 inh)
COc1ccc(C2=NC3(CCCCCC3)N(CC(=O)Nc3cccc(Cl)c3)C2=O)cc1	none (no result: AmpC no deterg, AMA1-RON2 inh, NS1 inh)
CN(C1=C(N2CCCCC2)C(=O)c2ccccc2C1=O)c1ccccc1	AMA1-RON2 inh 9.47µM
O=C(/C=N/O)Nc1ccc2sc3ccccc3c2c1	none
C/C(=N\NC(=S)Nc1cc(S(=O)(=O)N2CCOCC2)ccc1Cl)c1ccc(N2CCOCC2)cc1	none
CCOC(=O)c1ccc(NC(=O)c2nc[nH]c2C(=O)N[C@H](C)CO)cc1	none (no result: AmpC no deterg, AmpC detergent, NS1 inh)
O=c1c2ccccc2nc(-c2ccco2)n1CCCn1ccnc1	none
CCN(CC)S(=O)(=O)c1ccc(N2CCOCC2)c(NC(=O)c2ccccc2)c1	none
CCOC(=O)c1cc2c(ccn2C)n1CC(=O)N1C(C)CCCC1C (stereo not given)	none
COc1ccc(C(C(=O)NCc2ccccc2)N(C(=O)Cn2nnc3ccccc32)c2cccc(OC)c2)cc1 (stereo not given)	none (no result: AmpC no deterg, AMA1-RON2 inh, NS1 inh)
O=C1C(NS(=O)(=O)c2ccccc2)=C(N2CCN(c3ccc(F)cc3)CC2)C(=O)c2ccccc21	AMA1-RON2 inh 17.8µM
CCCCN1C(=O)NC2NC(=O)NC21 (stereo not given)	AMA1-RON2 inh 3.5µM
COc1cc(C(=O)NCc2nnc(SCC(=O)NC3CCCC3)o2)cc(OC)c1OC	none
O=C(CCN=C1NS(=O)(=O)c2ccccc21)OCC(=O)c1ccccc1Cl	AmpC no deterg 40µM (no result: NS1 inh)
O=C(N/N=C/c1ccoc1)c1cc(Br)ccc1O	AmpC no deterg 7.9µM
COc1ccc(S(=O)(=O)NC2CCc3ccccc32)cc1OC (stereo not given)	none
NC(=O)C1CCN(C(=O)c2ccc(NC(=O)c3nsc4ccccc34)cc2)CC1	none (no result: AmpC no deterg, AMA1-RON2 inh, NS1 inh)
CCCOc1ccccc1NC(=O)CC1Nc2ccccc2NC1=O (stereo not given)	AmpC no deterg 18µM
O=C(CN1CCCCCCC1)N/N=C/c1ccc([N+](=O)[O-])o1	AMA1-RON2 inh 10µM
CC(=O)c1ccc(N2CCN(C(=O)c3cn(C)c(=O)c4c3c3ccccc3n4C)CC2)cc1	none (no result: AmpC no deterg, AMA1-RON2 inh, NS1 inh)

High-throughput results as filed in PubChem.
